{"source": "PubChem BioAssay", "note": "A number with no mark means an inactive call. Active and inactive are the calls of the source.", "data": [{"assay": "PSAC antagonists in infected red cells, primary screen, cell-based, P. falciparum Indochina, OD700, 2 h (AID 1155);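 note: lysis reports solute entry through the parasite surface anion channel PSAC; channel blockers reduce lysis of infected cells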", "conditions": "P. falciparum Indochina infected erythrocytes, osmotic lysis OD700; higher = more signal, called active from +8 up or from −8 down", "values": [{"smiles": "O=C1NC(=O)C2C1C=CC(C(O)c1cccc(O)c1)N2Nc1ccc(Cl)cc1Cl", "note": "(configuration not stated)", "z-score": 1.36}, {"smiles": "CC(C)C[C@@H]1NC(=O)C([C@@H](C)OCc2ccccc2)NC(=O)[C@@]23C(=O)N[C@@H](Cc4ccccc4)C2[C@H](C)[C@@]2(C)O[C@H]2C3/C=C/CC/C=C/CNC1=O", "note": "(some centres not stated)", "z-score": -0.601}, {"smiles": "COc1ccc([Si](C)(C)[C@H]2[C@H](CCO)O[C@@]3(C(=O)N(Cc4ccc(N5CCOC5=O)cc4)c4ccccc43)[C@@H]2C)cc1", "z-score": "32.8 (active)"}, {"smiles": "COc1ccc(CCNC(=O)[C@@]2(Sc3ccc(C)cc3)CC(=O)N(Cc3cc(C(F)(F)F)cc(C(F)(F)F)c3)[C@@H]2c2ccc(CO)cc2)cc1", "z-score": 0.518}, {"smiles": "CCCCC(O)C1C=CC2C(=O)NC(=O)C2N1Nc1ccc(Cl)cc1Cl", "note": "(configuration not stated)", "z-score": 1.53}, {"smiles": "CO[C@H]1O[C@H](CO)[C@@H](OC(=O)Nc2ccc3c(c2)OCO3)[C@@H]2OC(=O)[C@@H](Cc3ccccc3)C/C=C/C[C@H](Cc3ccccc3)C(=O)O[C@@H]12", "z-score": 0.825}, {"smiles": "CN(C)C(=O)[C@]1(Cc2ccccc2CN=[N+]=[N-])N=C(c2ccc(OCCCO)cc2)O[C@@H]1c1ccccc1N=[N+]=[N-]", "z-score": "30 (active)"}, {"smiles": "O=C1OCCC=C[C@H]2OC34C=CCN(CCN5CCOCC5)C(=O)[C@H]3N(CCCO)C(=O)[C@@H]4C12", "note": "(some centres not stated)", "z-score": -1.35}, {"smiles": "C=CCNC(=O)[C@@H]1[C@H]2C(=O)O[C@H](c3ccccc3)[C@H](c3ccccc3)N2[C@H](c2ccccc2OCCO)[C@@]12C(=O)N(C(=O)OCCOC)c1ccc(C#CCCO)cc12", "z-score": 1.15}, {"smiles": "C=CCC(OC(C)=O)[C@@H]1[C@@H](N(Cc2cccc3ccccc23)C(=O)c2cccc3ccccc23)c2cc(OCCCO)ccc2N1C(=O)Cc1ccc2ccccc2c1", "note": "(some centres not stated)", "z-score": 0.0473}, {"smiles": "C=C(COC)/C(=C/C[C@@H](OC(C)=O)c1ccccc1OCCO)c1cc(C(=O)OC)ccc1OC", "z-score": 2.52}, {"smiles": "COCC(=C=CC[C@@H](O)c1cccc(OCCO)c1)C[C@@H](O)COCc1ccccc1", "z-score": -1.22}, {"smiles": "CCCCC=C[C@@H](NC(=O)c1ccc(C(F)(F)F)cc1)c1ccccc1", "z-score": 0.895}, {"smiles": "COC(=O)[C@]1(CO)N=C(c2ccc(OCCCO)cc2)O[C@@H]1c1ccccc1CN=[N+]=[N-]", "z-score": 0.731}, {"smiles": "COC(=O)[C@@]1(Cc2ccc(OC)cc2)[C@H]2c3cc(C(=O)N4CCCC4)n(CCc4ccc(OC)c(Br)c4)c3C[C@H]2CN1C(=O)c1ccccc1", "z-score": 0.809}, {"smiles": "COCCOC(=O)N1C(=O)[C@@]2(c3cc(C#CCC(C(=O)OC)C(=O)OC)ccc31)[C@H](C(=O)N1CCc3cc(OC)c(OC)cc3C1)[C@H]1C(=O)O[C@H](c3ccccc3)[C@H](c3ccccc3)N1[C@@H]2c1ccc(O)cc1", "z-score": 0.524}, {"smiles": "CCC(CC)C(O)C1C=CC2C(=O)N(C)C(=O)C2N1N1CCCCC1", "note": "(configuration not stated)", "z-score": 0.787}, {"smiles": "COc1cc2c(cc1O)C(c1ccc(CN3CCCC3)cc1)N(Cc1ccc([N+](=O)[O-])o1)CC2", "note": "(configuration not stated)", "z-score": 7.28}, {"smiles": "COc1cc(OC)c(C(O)C2C=CC3C(=O)N(c4ccccc4)C(=O)C3N2Nc2ccccc2F)cc1Br", "note": "(configuration not stated)", "z-score": 2.36}, {"smiles": "NC(=O)N1C(=O)C2C(C1=O)C1C=C(CCCO)C2C(c2ccc(CN3CCCC3)cc2)N1Cc1cccc(OC(F)(F)F)c1", "note": "(configuration not stated)", "z-score": 0.63}, {"smiles": "CC(C)C[C@H]1NC(=O)[C@@]23C(=O)N[C@@H](Cc4ccccc4)C2[C@H](C)[C@@]2(C)O[C@H]2C3/C=C/C/C=C\\CNC(=O)[C@@H]2CCCN2C1=O", "note": "(some centres not stated)", "z-score": -0.26}, {"smiles": "COC(=O)[C@@]1(Cc2ccc(F)cc2)[C@H]2c3cc(C(=O)N(C)C)n(CCn4cc([N+](=O)[O-])nc4C)c3C[C@H]2CN1C(=O)c1ccccc1", "z-score": 0.288}, {"smiles": "C=CC[C@]1(C(=O)NCCCOC)N=C(c2ccc(OCCCO)cc2)O[C@H]1c1ccccc1", "z-score": 0.912}, {"smiles": "COCCOC(=O)N1C(=O)[C@@]2(c3cc(C#CC4=CCCCC4)ccc31)[C@H](c1ccccc1OCCO)N1[C@H](c3ccccc3)[C@H](c3ccccc3)OC(=O)[C@H]1[C@@H]2C(N)=O", "z-score": 0.298}, {"smiles": "CC(C)C[C@@H]1NC(=O)[C@@]23C(=O)N[C@@H](Cc4ccccc4)C2[C@H](C)[C@@]2(C)O[C@H]2C3/C=C/C/C=C\\CNC(=O)[C@@H](CC(C)C)NC1=O", "note": "(some centres not stated)", "z-score": -0.172}]}, {"assay": "osmotic lysis modulators in infected erythrocytes, primary screen, PSAC antagonist project, cell-based, P. falciparum Indochina, OD700, 3 h (AID 1156)", "conditions": "higher = more signal, called active from +8 up or from −8 down", "values": [{"smiles": "CN1C(=O)[C@]2(CCC(=O)OC(C)(C)C)N=C(c3ccc(OCCCO)cc3)O[C@@H]2c2ccccc21", "z-score": 2.63}, {"smiles": "CC(c1ccccc1)C(O)C1C=CC2C(=O)N(c3ccccc3)C(=O)C2N1Nc1ccc(C#N)cc1", "note": "(configuration not stated)", "z-score": 0.832}, {"smiles": "COCCOC(=O)N1C(=O)[C@@]2(c3cc(C#CCCO)ccc31)[C@H](C(=O)N1CCN(c3ncccn3)CC1)[C@H]1C(=O)O[C@H](c3ccccc3)[C@H](c3ccccc3)N1[C@@H]2c1ccc(O)cc1", "z-score": 1.21}, {"smiles": "C#CCN(C/C=C/c1ccccc1)[C@H](CO[Si](C)(C)C(C)(C)C)c1ccccc1", "z-score": 1.05}, {"smiles": "NCCCC[C@@H]1NC(=O)[C@H]2C[C@@H](C(=O)O)[C@@H](c3cccc(OCCO)c3)N2C1=O", "z-score": 0.452}, {"smiles": "[N-]=[N+]=NCc1ccccc1C[C@]1(C(=O)N2CCCCC2)N=C(c2ccc(OCCCO)cc2)O[C@H]1c1ccccc1", "z-score": 3.48}, {"smiles": "CCCCC(=C=CC[C@H](O)c1ccc(OCCO)cc1)C[C@H](O)c1ccccn1", "z-score": 1.11}, {"smiles": "CN(C)C(=O)[C@@]1(CCS(=O)(=O)c2ccccc2)N=C(c2ccc(OCCCO)cc2)O[C@H]1c1ccccc1N=[N+]=[N-]", "z-score": 1.78}, {"smiles": "[N-]=[N+]=NCc1ccccc1[C@@H]1OC(c2ccc(OCCCO)cc2)=N[C@]1(Cc1ccccc1)C(=O)NCc1ccccc1", "z-score": 1.52}, {"smiles": "O=C(NCCO)C1=C[C@H](Oc2ccccc2I)[C@@H](O)[C@H](NCc2ccc(F)cc2)C1", "z-score": 1.33}, {"smiles": "COc1ccc([Si](C)(C)[C@@H]2[C@@H](CC(=O)N(CCO)Cc3ccccc3)O[C@]3(C(=O)N(Cc4ccc(N5CCC5=O)cc4)c4ccccc43)[C@H]2C)cc1", "z-score": -0.709}, {"smiles": "O=C1NC(=O)C2C1C=CC(C(O)c1cccc(O)c1)N2Nc1ccc(Cl)cc1Cl", "note": "(configuration not stated)", "z-score": -0.608}, {"smiles": "CC(C)C[C@@H]1NC(=O)C([C@@H](C)OCc2ccccc2)NC(=O)[C@@]23C(=O)N[C@@H](Cc4ccccc4)C2[C@H](C)[C@@]2(C)O[C@H]2C3/C=C/CC/C=C/CNC1=O", "note": "(some centres not stated)", "z-score": -0.0722}, {"smiles": "COc1ccc([Si](C)(C)[C@H]2[C@H](CCO)O[C@@]3(C(=O)N(Cc4ccc(N5CCOC5=O)cc4)c4ccccc43)[C@@H]2C)cc1", "z-score": 1.63}, {"smiles": "COc1ccc(CCNC(=O)[C@@]2(Sc3ccc(C)cc3)CC(=O)N(Cc3cc(C(F)(F)F)cc(C(F)(F)F)c3)[C@@H]2c2ccc(CO)cc2)cc1", "z-score": 0.0927}, {"smiles": "CCCCC(O)C1C=CC2C(=O)NC(=O)C2N1Nc1ccc(Cl)cc1Cl", "note": "(configuration not stated)", "z-score": 0.39}, {"smiles": "CO[C@H]1O[C@H](CO)[C@@H](OC(=O)Nc2ccc3c(c2)OCO3)[C@@H]2OC(=O)[C@@H](Cc3ccccc3)C/C=C/C[C@H](Cc3ccccc3)C(=O)O[C@@H]12", "z-score": 0.0814}, {"smiles": "CN(C)C(=O)[C@]1(Cc2ccccc2CN=[N+]=[N-])N=C(c2ccc(OCCCO)cc2)O[C@@H]1c1ccccc1N=[N+]=[N-]", "z-score": 2.99}, {"smiles": "O=C1OCCC=C[C@H]2OC34C=CCN(CCN5CCOCC5)C(=O)[C@H]3N(CCCO)C(=O)[C@@H]4C12", "note": "(some centres not stated)", "z-score": 0.901}, {"smiles": "C=CCNC(=O)[C@@H]1[C@H]2C(=O)O[C@H](c3ccccc3)[C@H](c3ccccc3)N2[C@H](c2ccccc2OCCO)[C@@]12C(=O)N(C(=O)OCCOC)c1ccc(C#CCCO)cc12", "z-score": 0.123}, {"smiles": "C=CCC(OC(C)=O)[C@@H]1[C@@H](N(Cc2cccc3ccccc23)C(=O)c2cccc3ccccc23)c2cc(OCCCO)ccc2N1C(=O)Cc1ccc2ccccc2c1", "note": "(some centres not stated)", "z-score": 1.02}, {"smiles": "C=C(COC)/C(=C/C[C@@H](OC(C)=O)c1ccccc1OCCO)c1cc(C(=O)OC)ccc1OC", "z-score": 1.68}, {"smiles": "COCC(=C=CC[C@@H](O)c1cccc(OCCO)c1)C[C@@H](O)COCc1ccccc1", "z-score": 1.08}, {"smiles": "CCCCC=C[C@@H](NC(=O)c1ccc(C(F)(F)F)cc1)c1ccccc1", "z-score": -0.427}, {"smiles": "COC(=O)[C@]1(CO)N=C(c2ccc(OCCCO)cc2)O[C@@H]1c1ccccc1CN=[N+]=[N-]", "z-score": 1.34}, {"smiles": "COC(=O)[C@@]1(Cc2ccc(OC)cc2)[C@H]2c3cc(C(=O)N4CCCC4)n(CCc4ccc(OC)c(Br)c4)c3C[C@H]2CN1C(=O)c1ccccc1", "z-score": -0.0758}, {"smiles": "COCCOC(=O)N1C(=O)[C@@]2(c3cc(C#CCC(C(=O)OC)C(=O)OC)ccc31)[C@H](C(=O)N1CCc3cc(OC)c(OC)cc3C1)[C@H]1C(=O)O[C@H](c3ccccc3)[C@H](c3ccccc3)N1[C@@H]2c1ccc(O)cc1", "z-score": -0.5}, {"smiles": "CCC(CC)C(O)C1C=CC2C(=O)N(C)C(=O)C2N1N1CCCCC1", "note": "(configuration not stated)", "z-score": 0.156}, {"smiles": "COc1cc2c(cc1O)C(c1ccc(CN3CCCC3)cc1)N(Cc1ccc([N+](=O)[O-])o1)CC2", "note": "(configuration not stated)", "z-score": -0.176}, {"smiles": "COc1cc(OC)c(C(O)C2C=CC3C(=O)N(c4ccccc4)C(=O)C3N2Nc2ccccc2F)cc1Br", "note": "(configuration not stated)", "z-score": 0.449}, {"smiles": "NC(=O)N1C(=O)C2C(C1=O)C1C=C(CCCO)C2C(c2ccc(CN3CCCC3)cc2)N1Cc1cccc(OC(F)(F)F)c1", "note": "(configuration not stated)", "z-score": 0.0703}, {"smiles": "CC(C)C[C@H]1NC(=O)[C@@]23C(=O)N[C@@H](Cc4ccccc4)C2[C@H](C)[C@@]2(C)O[C@H]2C3/C=C/C/C=C\\CNC(=O)[C@@H]2CCCN2C1=O", "note": "(some centres not stated)", "z-score": -0.875}]}]}
